Screens (PubChem BioAssay)
Six1-Eya2 blk – Six1/Eya2 interaction inhibition. Q15475+O00167. AID 651725. AlphaScreen GST-Six1/His-Eya2 binding, biochemical; active compounds read low. activity change, % (test concentration not listed). actives 0.56% (n = 360,000); in the data active means activity change below about -65%; inconclusive means mostly about -30% to -63%
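Six1/Eya2 binding was read as AlphaScreen signal after compounds were pinned into GST-Six1 plus His-tagged Eya2 (5X stock 250/500 nM) in pH 8.0 Tris/NaCl/TCEP buffer, beads added, then incubated 1 h, 37 C, dark.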
IL-1B inflam inh – blocks inflammasome-driven IL-1 beta release; THP-1 LPS/ATP IL-1B secretion, AlphaLISA, 16 h; active compounds read low; activity change, % at 57.5 µM; actives 4.7% (n = 360,000); in the data active means activity change below about -50%; inconclusive means mostly about -30% to -49%
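Secreted IL-1B measured by AlphaLISA bead assay after 16 h compound exposure of THP-1 cells; compounds (final up to 57.5 uM) added 1 h before LPS (250 ng/mL) and ATP (1.25 mM) stimulation; lower signal means less secretion.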
DT40 TDP1 CPT – DT40-hTDP1 cell growth loss with CPT | Potency, µM (top dose mostly 46.2 µM), usual class: inhibitors | actives 12% (n = 420,000) | chicken DT40 Tdp1-/-;hTDP1 cells + 20 nM CPT, ATP luminescence, 48 h; further: nearly all actives have a fitted effect of over 55% in size
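Cell growth measured by CellTiter-Glo luminescence after a minimum 48 h, 37 C compound exposure with 20 nM CPT in Tdp1-knockout DT40 cells stably expressing hTDP1, seeded 400/well; qHTS titration format.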
TDP1 block – TDP1 (human) enzyme inhibition. Q9NUW8. recombinant TDP1, AlphaScreen DNA substrate cleavage. Potency, µM (doses to about 130 µM), most hits filed as inhibitors. actives 0.28% (n = 350,000); further: nearly all actives have a fitted effect of over 40% in size
Target sequence (Q9NUW8 whole entry, looked up): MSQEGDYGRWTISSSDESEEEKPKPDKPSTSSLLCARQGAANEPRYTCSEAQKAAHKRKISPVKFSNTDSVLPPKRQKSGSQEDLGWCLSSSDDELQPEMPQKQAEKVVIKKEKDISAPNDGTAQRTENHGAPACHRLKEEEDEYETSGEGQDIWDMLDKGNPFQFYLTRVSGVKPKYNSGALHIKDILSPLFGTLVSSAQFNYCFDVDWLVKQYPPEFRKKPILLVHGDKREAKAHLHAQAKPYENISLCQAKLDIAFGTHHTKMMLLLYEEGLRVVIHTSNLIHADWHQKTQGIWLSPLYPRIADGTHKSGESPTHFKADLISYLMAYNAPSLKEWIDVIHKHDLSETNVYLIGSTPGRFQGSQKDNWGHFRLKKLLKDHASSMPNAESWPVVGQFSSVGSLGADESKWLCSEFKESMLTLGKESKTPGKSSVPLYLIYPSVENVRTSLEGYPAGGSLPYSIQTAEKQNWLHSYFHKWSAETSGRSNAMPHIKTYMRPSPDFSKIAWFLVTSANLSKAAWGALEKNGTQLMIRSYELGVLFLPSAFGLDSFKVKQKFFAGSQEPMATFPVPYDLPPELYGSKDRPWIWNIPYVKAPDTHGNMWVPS
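Signal: AlphaScreen proximity between streptavidin donor and anti-FITC acceptor beads on intact substrate. Reaction: Tdp1 1 nM, substrate 15 nM final, 5 min RT after 15 min compound preincubation.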
CtBP-E1A blk – CtBP/E1A binding inhibition. AlphaScreen GST-E1A/His-CtBP binding, 1536-well; active compounds read low. activity change, % (concentration not given with the values). actives 0.49% (n = 340,000). AID 651724; in the data active means activity change below about -65%; inconclusive means mostly about -30% to -63%
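GST-E1A and His-tagged CtBP (125 nM each as 5X stock) were preincubated with pin-transferred compound for 2 h at 37 °C in the dark, then glutathione donor and nickel acceptor beads were added for 1 h before AlphaScreen reading.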
DT40 TDP1 no CPT – qHTS for Inhibitors of human tyrosyl-DNA phosphodiesterase 1 (TDP1): qHTS in cells in absence of CPT. actives 15% (n = 420,000). Potency, µM (series often up to 46.2 µM), actives largely listed as inhibitors. DT40 Tdp1-/- hTDP1 cells, no CPT, ATP luminescence, 48 h; further: nearly all actives have a fitted effect of over 55% in size
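Readout: luminescence from CellTiter-Glo after 30 min in the dark at RT. Cells: DT40 Tdp1-/- with stable hTDP1, 400/well. Exposure: compounds alone, ≥48 hr, 37 °C.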
A number is an active result; - = inactive; ? = inconclusive; . = no result shown; [ ] = another dose, or the depositor's remark. Most compounds without a hit are left out; they make up all but 18% or so of the library. Unless noted, the call rests on the fitted dose curve; in most records, active means well fitted curve in the direction sought with a large enough effect; inconclusive means small, poorly fitted or top-dose-only effect, or another doubt; inactive means no such curve, though single readings can be large; an effect the other way counts as inactive or inconclusive.

SMILES | Six1-Eya2 blk | IL-1B inflam inh | DT40 TDP1 CPT | TDP1 block | CtBP-E1A blk | DT40 TDP1 no CPT
Cc1ccc(NC(=O)c2c(C)oc3ncn(CC(C)C)c(=O)c23)nc1 | . | . | 13µM | - | . | 9.2µM
Cc1nc(C)c(C(=O)N2CCCC(C(=O)c3ccc4ccccc4c3)C2)s1 (centres undefined) | - | - | ? | - | - | 33µM
COc1ccc2c(=O)cc(-c3ccncc3)oc2c1OC | - | -95.9 | ? | . | - | ?
CC(=O)c1ccc(OCc2cc(C(=O)N(C)CC3COc4ccccc4O3)no2)cc1 (centres undefined) | - | - | 10.3µM | . | - | 13µM
O=C(COc1ccc(Cl)cc1)Nc1cc(NC(=O)COc2ccc(Cl)cc2)cc(C(=O)O)c1 | - | - | - | - | . | -
COc1ccc(Nc2cc(C(=O)NCCc3ccc(C)cc3)c3ccccc3n2)c(OC)c1 | . | . | ? | - | . | ?
Cc1onc(-c2ccccc2)c1-c1nnc(CN2CCN(S(=O)(=O)c3ccccc3F)CC2)o1 | - | - | 20.6µM | - | - | ?
CN(C)C(=O)c1ccc(NC(=O)Cn2nnnc2-c2ccccc2F)cc1 | . | . | 15µM | - | . | 18µM
C=CCc1ccccc1OCC(O)CN1C(=O)c2ccccc2C1=O (centres undefined) | - | - | - | - | - | -
COc1ccccc1CN1CC(C(=O)NCCn2ccc(C)n2)CCC1=O (centres undefined) | - | - | - | - | - | -
COCCCN1C(=O)c2ccc(C(=O)OCC(=O)N(CCC#N)c3cc(C)cc(C)c3)cc2C1=O | - | - | - | - | - | -
C(=C\c1ccnc2ccccc12)/c1ccc(N2CCN(c3ccc(/C=C/c4ccnc5ccccc45)cc3)CC2)cc1 | . | . | 5µM | . | . | 6.3µM
CC(O)(COc1ccccc1)c1ccc2c(c1)CN(Cc1cccn1-c1ccccn1)CCO2 (centres undefined) | . | . | -[9.04 µM] | . | . | 16.4µM
Cc1ccc(-c2nn(-c3ccc(F)cc3)cc2C(=O)N(C)CC(=O)Nc2ccc(N3CCOCC3)cc2)cc1 | - | - | ? | - | - | 15µM
COc1ccc(-n2c(SCC(=O)O)nc3sc4c(c3c2=O)CCCC4)cc1 | - | - | - | . | - | -
CCCCNCc1cc(Br)c(OCC(=O)NCc2ccccc2)c(OC)c1 | - | - | - | - | - | ?
C=C(C)c1cccc(C(C)(C)NC(=O)NC2CCN(Cc3ccccc3)CC2)c1 | - | - | ? | . | . | 18µM
CCCCNc1c(-c2cccc(-c3cc(C(C)=O)cs3)c2)nc2cc(C)ccn12 | - | -80 | ? | - | ? | ?
CCN(CC)S(=O)(=O)c1ccc(-c2nnc(SCC(=O)N3c4ccccc4CC3C)o2)cc1 (centres undefined) | - | - | 21µM | - | - | 21µM
C=CCn1c(C)cc(C(=O)COC(=O)COc2ccccc2C#N)c1C | - | - | - | - | - | -
O=C1CCN(Cc2ccccc2)CCN1CCOc1ccccc1 | - | - | 20.6µM | . | - | 16.4µM
COc1ccc(OC)c(-c2csc(NC(=O)Cn3[nH]c(=O)c4ccccc4c3=O)n2)c1 | - | - | ? | - | - | ?
COc1cc2c(cc1OC)CN(C1CCC(C(C)(C)C)CC1)CC2 (centres undefined) | - | . | ? | . | - | 21µM
Cc1ccc2oc(C(=O)N3CCN(CCO)CC3)c(C)c2c1 | - | - | - | - | - | -
N[C@@H](CS(=O)O)C(=O)O | . | . | - | - | . | -
SMILES | Six1-Eya2 blk | IL-1B inflam inh | DT40 TDP1 CPT | TDP1 block | CtBP-E1A blk | DT40 TDP1 no CPT
CSc1ccc(C(=O)C2CCCN(C(=O)c3nn(C)c(=O)c4ccccc34)C2)cc1 (centres undefined) | - | - | ? | - | - | 16µM
COc1ccc(N(Cc2cccs2)C(=O)c2ccc(OCC(C)C)cc2)cc1 | . | . | ? | - | . | 20.6µM
CCOc1ccc(-c2nn3c(-c4ccccc4)nnc3s2)cc1 | - | - | ? | - | ? | ?
Cc1ccccc1C(=O)Nc1ccc2nc(N3CCCCC3)cc(C)c2c1 | . | . | ? | - | . | 21µM
C[C@H]1CN([C@@H](C)CO)S(=O)(=O)c2ccc(-c3ccccc3)cc2O[C@H]1CN(C)C(=O)C1CCC1 | - | - | ? | . | - | 14.6µM
COc1ccc(C(C)=O)cc1COC(=O)CNC(=O)c1ccc(Cl)cc1 | - | - | - | - | . | ?
CCOC(=O)c1c(-c2ccccc2)csc1NC(=O)c1cc(S(=O)(=O)N2CCOCC2)ccc1C | - | - | 7.3µM | - | - | ?
CN(CC(=O)Nc1cccc(F)c1)C(=O)CSc1ccc(Br)cc1 | - | - | - | . | - | ?
CCOc1cc(C2Nc3ccccc3NC3=C2C(=O)CC(C)(C)C3)ccc1O (centres undefined) | - | - | - | - | . | -
Cc1cc(C)cc(Nc2cc(C(=O)NC3CCCCC3)c3ccccc3n2)c1 | . | . | ? | - | . | ?
COc1ccc(-n2ncc(C(=O)Nc3ccc(C)cc3Cl)c2C2CCN(C(=O)OC(C)(C)C)CC2)cc1 | . | . | 16.4µM | - | . | 16.4µM
CCN(CCC(=O)O)c1ccc(/C=C/c2ccnc3ccccc23)cc1 | . | . | - | . | . | ?
CC1C(C#N)=C(N)OC2=C1C(=O)CCC2 (centres undefined) | - | - | - | - | - | -
C=CCn1c(=O)/c(=C\c2ccsc2)s/c1=C(/C#N)C(=O)NCCN1CCOCC1 | - | ? | ? | - | - | ?
CC(C)CNC(=O)COc1ccccc1[N+](=O)[O-] | - | - | - | - | - | -
O=C(O)c1ccc(-n2nc(-c3ccccc3O)nc2-c2ccccc2O)cc1 | . | . | ? | . | . | 21µM
CCCNC(=O)C1(C)CCN(Cc2noc(-c3ccccc3OC)n2)C1 (centres undefined) | - | - | - | . | - | ?
O=C(NNC1=Nc2ccccc2SC1)c1ccccc1F | - | - | ? | - | - | ?
O=S(=O)(Nc1cccc(-c2ccc(N3CCOCC3)nn2)c1)c1cc(C(F)(F)F)ccc1Cl | . | . | ? | - | . | ?
